# Assay results taken from PubChem BioAssay.
# Several values for one entry are separate records, joined by “and”; a condition that tells them apart may be missing. Equal entries are not always repeated. Activity calls are given as the source filed them. Rule as the data show it, unless noted: active = inhibition above about 80%; inactive = the rest.
# How the values were obtained:
# [1] = viability loss with induced miR-34 in A549 – imaging, A549 dox-inducible miR-34, nuclei and caspase counts, primary screen (AID 1347080;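 active = compounds whose cell count with miR-34 switched on is under 0.7 times the count with it off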); conditions: A549 miR-34 inducible, Hoechst nuclei count, 48 h
# [2] = MELAS cybrid and Rieske KO viability enhancers – cell-based, MELAS cybrids, Rieske KO mouse fibroblasts, CellTiter-Glo, primary screen (AID 1508586;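 active = mean z-score across replicates of 1.96 or higher in either the MELAS or the Rieske mutant cell line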;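 also: z relative to plate mean and SD of compound and empty wells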); conditions: low glucose
# [3] = galactose survival enhancers in mitochondrial complex I cybrids – cell-based, galactose medium, ATP luminescence, primary screen (AID 1645843;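 active = z-score of at least 1.8 in each of two replicates, scored against plate mean and spread of sample wells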;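 also: positive z means more ATP and so rescue of galactose-driven cybrid death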); conditions: complex I mutant cybrid cells, 72 h, stronger effect = higher value
# [4] = growth inhibition, single agent or in combination, cell-based, chromothripsis tumors, cisplatin or BGB combos (AID 1671449); conditions: LFS_MB_P medulloblastoma cells;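 also: cells exposed for 96 hours; 0% = vehicle DMSO and 100% = killing by high DMSO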
# [5] = growth inhibition, single agent and combos, cell-based, chromothripsis tumors, cisplatin or BGB combos (AID 1671450); conditions: HDN33 neuroblastoma cells, stronger effect = higher value;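 also: cells exposed to compound for four days; 0% = vehicle DMSO and 100% = cell killing by high DMSO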
# [6] = growth inhibition, single agents and combos, ICB984, cell-based, cisplatin or BGB combos, synergistic combos for chromothripsis tumors (AID 1671451; call rule not given here;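 also: cells exposed for 96 hours before readout; 0% = vehicle DMSO and 100% = killing by high DMSO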); conditions: ICB984 medulloblastoma cells, drug combinations, stronger effect = higher value
# [7] = growth inhibition, single agents and combos, LFS_MB_1R, cell-based, cisplatin or BGB combos, synergistic combos for chromothripsis tumors (AID 1671452); conditions: LFS_MB_1R medulloblastoma cells, stronger effect = higher value;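 also: cells exposed for 96 hours before readout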
# [8] = growth inhibition, single agents and combos, HTB85, cell-based, BGB or cisplatin IC20 combos, synergistic combos for chromothripsis tumors (AID 1671453); conditions: HTB85 osteosarcoma cells, drug combinations, stronger effect = higher value;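 also: cells exposed for 96 hours before readout; 0% = vehicle DMSO and 100% = high DMSO killing control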
# [9] = growth inhibition, single agents and combos, CRL2098, cell-based, BGB or cisplatin IC20 combos, synergistic combos for chromothripsis tumors (AID 1671454); conditions: CRL2098 osteosarcoma cells, drug combinations, stronger effect = higher value;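 also: cells exposed for 96 h before readout; 0% = vehicle DMSO and 100% = killing by high DMSO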
# [10] = growth inhibition, single agents and combos, HD-MB03, cell-based, BGB or cisplatin IC20 combos, synergistic combos for chromothripsis tumors (AID 1671455; in the data active = inhibition above about 83%;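 also: 0% = vehicle DMSO and 100% = high DMSO as cytotoxic control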); conditions: HD-MB03 medulloblastoma cells, stronger effect = higher value
# [11] = growth inhibition, single agents and combos, UWB1.289, cell-based, BGB or cisplatin combos, synergistic combos for chromothripsis tumors (AID 1671456); conditions: UWB1.289 ovarian carcinoma cells, stronger effect = higher value;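 also: cells exposed to compound for four days; 0% = vehicle DMSO and 100% = killing by high DMSO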
# [12] = growth inhibition, single agents and combos, LFS_MB_2R, cell-based, cisplatin combos, synergistic combos for chromothripsis tumors (AID 1671457); conditions: LFS_MB_2R medulloblastoma cells, stronger effect = higher value;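 also: cells exposed to compound for four days before readout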
# [13] = growth inhibition, MDA-MB-436, cell-based, BGB or cisplatin combos, synergistic combos for chromothripsis tumors (AID 1671458; call rule not given here;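 also: cells exposed for 96 hours; 0% = vehicle DMSO and 100% = killing by high DMSO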); conditions: MDA-MB-436 breast carcinoma growth inhibition, drug combinations, stronger effect = higher value
# [14] = UWB1.289_BRCA1 ovarian cancer growth, cell-based, BGB or cisplatin combinations (AID 1671459); conditions: UWB1.289 BRCA1 ovarian carcinoma, drug combinations, stronger effect = higher value
# [15] = drug combination toxicity in non-malignant astrocytes – cell-based, BGB or cisplatin IC20 combos, cytotoxicity control for chromothriptic childhood tumor combination screen (AID 1671460); conditions: Human astrocytes, viability inhibition, drug combinations, at 0.5 µM, stronger effect = higher value;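 also: cells exposed to compounds for 96 hours before viability readout; 0% = vehicle and 100% = killing control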
# [16] = BT084 cell growth, single and combined drugs, ICGC_MB145, cisplatin and BGB IC40 combos (AID 1671461); conditions: BT084 medulloblastoma cells, drug combinations, stronger effect = higher value;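 also: cells exposed to drugs for 96 hours; 0% = vehicle DMSO and 100% = high DMSO full killing control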
# [17] = RCMB18 cell growth, single agent and combined, cisplatin and BGB IC40 combos (AID 1671462); conditions: RCMB18 medulloblastoma cells, stronger effect = higher value;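 also: cells exposed to compound for four days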
# [18] = CRL1545 cell growth, single agent and combined, cisplatin and BGB IC20 combos (AID 1671464); conditions: CRL1545 osteosarcoma cells, stronger effect = higher value;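 also: cells exposed to compound for 96 hours before readout; 0% = vehicle DMSO and 100% = high DMSO killing control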
# [19] = stronger effect = lower value, cell number ratio, induced over uninduced
# [20] = measured here: relative caspase fold change +Dox/-Dox
# [21] = measured here: total cells with miR-34 induction, stronger effect = lower value
# [22] = measured here: total cells without miR-34 induction
# [23] = MELAS cybrid survival, CellTiter-Glo 48 h, stronger effect = higher value
# [24] = Rieske KO mouse fibroblast survival, CellTiter-Glo 72 h
# [25] = measured here: combination with BGB IC40, at 0.05 µM
# [26] = measured here: with BGB IC20 combination, at 0.5 µM
# [27] = measured here: with cisplatin IC20 combination, at 0.5 µM
# [28] = measured here: combination with cisplatin, at 0.5 µM
# [29] = measured here: combination with cisplatin, at 5 µM
compound,measurement,setting,value
Nc1ccn(C2CCC(CO)O2)c(=O)n1 (stereo not given),fold change,[1]; [19],0.958 (inactive) and 0.921 (inactive)
same,fold change,[1]; [20],1.84 and 0.793
same,cell count,[1]; [21],9800 and 8610
same,cell count,[1]; [22],10200 and 9350
same,z-score,[2]; [23],-0.101 (inactive)
same,z-score,[2]; [24],0.566
same,z-score,[3],0.445 (inactive)
same,inhibition,"[4]; at 0.5 µM, stronger effect = higher value",-21% (inactive)
same,inhibition,"[4]; measured here: combination with BGB IC20, at 0.005 µM",-12.9%
same,inhibition,"[4]; measured here: combination with BGB IC40, at 0.005 µM",8.5%
same,inhibition,[4]; [25],-10.6%
same,inhibition,"[4]; measured here: combination with cisplatin, at 0.5 µM, stronger effect = higher value",-35%
same,inhibition,"[4]; measured here: combination with cisplatin, at 5 µM, stronger effect = higher value",-13%
same,inhibition,"[5]; BGB combo, at 5 µM",-33.4%
same,inhibition,[5]; at 0.5 µM,-28.1% (inactive)
same,inhibition,"[5]; cisplatin combo, at 5 µM",-14%
same,inhibition,[5]; [26],-28.7%
same,inhibition,[5]; [27],-15.2%
same,inhibition,"[5]; single agent, at 5 µM",-52.9%
same,inhibition,"[6]; BGB IC20 combo, at 0.005 µM",-1.06%
same,inhibition,"[6]; BGB IC40 combo, at 0.005 µM",-15.6%
same,inhibition,"[6]; BGB IC40 combo, at 0.05 µM",-24.6%
same,inhibition,[6]; at 0.5 µM,-11.4% (inactive)
same,inhibition,"[6]; cisplatin combo, at 0.05 µM",-24.6%
same,inhibition,"[6]; cisplatin combo, at 0.5 µM",-24.3%
same,inhibition,"[6]; cisplatin combo, at 5 µM",15.2%
same,inhibition,"[6]; measured here: 5 uM single agent, at 5 µM",-2.52%
same,inhibition,[7]; at 0.5 µM,-18.2% (inactive)
same,inhibition,[7]; [25],-11.6%
same,inhibition,[7]; [28],-19.1%
same,inhibition,[7]; [29],-44%
same,inhibition,[8]; at 0.5 µM,-28.2% (inactive)
same,inhibition,"[8]; measured here: with BGB IC20, at 0.5 µM",-29.8%
same,inhibition,"[8]; measured here: with BGB IC20, at 5 µM",-10%
same,inhibition,"[8]; measured here: with cisplatin IC20, at 0.5 µM",-43.4%
same,inhibition,"[8]; measured here: with cisplatin IC20, at 5 µM",-30.1%
same,inhibition,"[8]; single agent, at 5 µM",-16.7%
same,inhibition,[9]; at 0.5 µM,-61.6% (inactive)
same,inhibition,"[9]; measured here: combination with BGB at IC20, at 0.5 µM",-74.6%
same,inhibition,"[9]; measured here: combination with cisplatin at IC20, at 0.5 µM",-68.6%
same,inhibition,[10]; at 0.5 µM,-9.09% (inactive)
same,inhibition,"[10]; measured here: combo with BGB at IC20, at 0.5 µM",-13.9%
same,inhibition,"[10]; measured here: combo with cisplatin at IC20, at 0.5 µM",-16.6%
same,inhibition,[11]; at 0.5 µM,7.61% (inactive)
same,inhibition,"[11]; measured here: inhibition with BGB combination, at 0.05 µM",-29.4%
same,inhibition,"[11]; measured here: inhibition with cisplatin combination, at 0.05 µM",-3.05%
same,inhibition,[12]; at 0.5 µM,-6.12% (inactive)
same,inhibition,[12]; [28],0.862%
same,inhibition,[12]; [29],2.6%
same,inhibition,[13]; at 0.5 µM,-21.2% (inactive)
same,inhibition,"[13]; measured here: BGB combination, at 0.5 µM",-29.5%
same,inhibition,"[13]; measured here: BGB combination, at 5 µM",-21.7%
same,inhibition,"[13]; measured here: cisplatin combination, at 0.5 µM",-25.6%
same,inhibition,"[13]; measured here: cisplatin combination, at 5 µM",-2.99%
same,inhibition,"[14]; BGB combination, concentration series, at 5 µM",-17.4%
same,inhibition,[14]; at 0.5 µM,-16.8% (inactive)
same,inhibition,"[14]; cisplatin combination, concentration series, at 5 µM",-7.33%
same,inhibition,[15],-3.66% (inactive)
same,inhibition,[15]; measured here: combo with BGB IC20,2.88%
same,inhibition,[15]; measured here: combo with cisplatin IC20,-17%
same,inhibition,[16]; at 0.5 µM,-0.679% (inactive)
same,inhibition,"[16]; cisplatin combination, at 0.5 µM",-0.865%
same,inhibition,"[16]; cisplatin combination, at 5 µM",-52%
same,inhibition,"[16]; measured here: BGB IC40 combination 0.05 uM, at 0.05 µM",24%
same,inhibition,"[16]; single agent, at 5 µM",-28.3%
same,inhibition,[17]; at 0.5 µM,-1.7% (inactive)
same,inhibition,"[17]; cisplatin combo, at 5 µM",11.7%
same,inhibition,"[17]; measured here: BGB IC40 combination, at 0.05 µM",-6.98%
same,inhibition,[17]; [28],-10.2%
same,inhibition,"[17]; single agent, at 5 µM",-30.2%
same,inhibition,[18]; at 0.5 µM,-50% (inactive)
same,inhibition,[18]; [26],-14.8%
same,inhibition,[18]; [27],-67.7%
same,inhibition,"[18]; single agent, at 0.05 µM",32.2%
same,inhibition,"[18]; single agent, at 5 µM",11.1%
Nc1nc(Nc2cccc(Cl)c2)sc1C(=O)c1ccc(F)cc1,fold change,[1]; [19],0.868 (inactive)
same,fold change,[1]; [20],0.635
same,cell count,[1]; [21],7020
same,cell count,[1]; [22],8090
same,z-score,[2]; [23],1.64 (inactive)
same,z-score,[2]; [24],0.109
same,z-score,[3],-2.28 (inactive)
Cc1ncsc1-c1ccn(CC(=O)Nc2ccnn2Cc2cccs2)n1,fold change,[1]; [19],0.798 (inactive)
same,fold change,[1]; [20],1.89
same,cell count,[1]; [21],6540
same,cell count,[1]; [22],8190
same,z-score,[2]; [23],-0.383 (inactive)
same,z-score,[2]; [24],-0.375
same,z-score,[3],-0.525 (inactive)
O=C(O)c1ccc(-c2ccc([N+](=O)[O-])cc2Cl)o1,fold change,[1]; [19],0.876 (inactive)
same,fold change,[1]; [20],0.203
same,cell count,[1]; [21],8260
same,cell count,[1]; [22],9440
same,z-score,[2]; [23],0.0167 (inactive)
same,z-score,[2]; [24],-0.308
same,z-score,[3],0.255 (inactive)
COc1ccc(-c2oc3ncnc(NCCO)c3c2-c2ccc(OC)cc2)cc1,fold change,[1]; [19],0.89 (inactive)
same,fold change,[1]; [20],0.844
same,cell count,[1]; [21],5740
same,cell count,[1]; [22],6450
same,z-score,[2]; [23],1.03
same,z-score,[2]; [24],11.9
same,z-score,[3],-1.77 (inactive)
O=C(O)CCCCc1ccccc1,fold change,[1]; [19],0.916 (inactive)
same,fold change,[1]; [20],0.396
same,cell count,[1]; [21],9010
same,cell count,[1]; [22],9830
same,z-score,[2]; [23],0.335 (inactive)
same,z-score,[2]; [24],-0.289
same,z-score,[3],0.82 (inactive)
